# Results as given in PubChem BioAssay.
# Values without a mark were called inactive. For part of these data: Results with a measured potency or affinity are listed apart. The source made the active and inactive calls. Unless noted, how the calls were made is not given here.
# Assays:
# [1] = antimalarial activity against Dd2 strain (AID 2302;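 active means growth inhibition above 50% at the single 2 µM test dose, taken to imply half-maximal potency below 2 µM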;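 further: 0% = DMSO untreated growth and 100% = chloroquine plus artemisinin killed control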); details: P. falciparum Dd2 in RBCs, LDH growth readout, 72 h; at 2 µM; hits give high values
# [2] = human hepatoma cell viability loss – ATP luminescence, cytotoxicity control for P. falciparum antimalarial project, primary screen (AID 2303;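 active means inhibition above 50%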;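 further: 0% = DMSO wells and 100% = digitonin-killed cells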); details: HepG2 viability, 24-48 h, at 10 µM, hits give high values
# [3] = biological target: L-lactate dehydrogenase (Plasmodium falciparum (isolate CDC / Honduras)) (UniProt Q27743); assay: PfLDH activity inhibition – cell lysate, 3D7 strain, counter-screen for P. falciparum growth inhibition project (AID 2304);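 further: 0% = vehicle and 100% = reference inhibitor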; details: P. falciparum 3D7 crude extract, LDH APAD/NBT absorbance; at 2 µM; hits give high values
# [4] = inhibition of 3D7 malaria parasite growth – strain 3D7 (AID 2306);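 further: 0% = DMSO wells and 100% = chloroquine plus artemisinin control wells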; details: P. falciparum 3D7 erythrocytic growth, LDH absorbance, 72 h; at 2 µM; hits give high values
# [5] = biological target: Calcium-dependent protein kinase 1 (Plasmodium falciparum (isolate 3D7)) (UniProt P62344); assay: PfCDPK1 kinase inhibitors, biochemical, TCAMS library (AID 1159585; cut-off not given, nearly all actives have IC50 up to about 0.98 µM;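 further: inhibitors leave more ATP so luminescence rises with inhibition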); details: recombinant PfCDPK1, Kinase-Glo ATP depletion luminescence
# [6] = biological target: Plasmodium falciparum protein kinase 6 (PK6, PF3D7_1337100) (UniProt Q8IDW1); assay: PfPK6 kinase inhibitors, biochemical, TCAMS library (AID 1159586); details: recombinant PfPK6, Kinase-Glo ATP depletion luminescence
# [7] = biological target: Protein kinase 7 (PK7), Plasmodium falciparum 3D7 (PF3D7_0213400) (UniProt Q7YTF7); assay: inhibition of Plasmodium PK7 catalytic activity – biochemical, TCAMS antimalarial set, Kinase-Glo luminescence (AID 1159587); details: recombinant PfPK7, Kinase-Glo ATP depletion luminescence
# [8] = biological target: Calcium-dependent protein kinase 4 (Plasmodium falciparum (isolate 3D7)) (UniProt Q8IBS5); assay: PfCDPK4 kinase inhibitors, biochemical, TCAMS library (AID 1159588; cut-off not given, nearly all actives have IC50 up to about 0.91 µM); details: recombinant PfCDPK4, Kinase-Glo ATP depletion luminescence
# Chain of Calcium-dependent protein kinase 4 (Plasmodium falciparum (isolate 3D7)) (Q8IBS5 whole entry, looked up): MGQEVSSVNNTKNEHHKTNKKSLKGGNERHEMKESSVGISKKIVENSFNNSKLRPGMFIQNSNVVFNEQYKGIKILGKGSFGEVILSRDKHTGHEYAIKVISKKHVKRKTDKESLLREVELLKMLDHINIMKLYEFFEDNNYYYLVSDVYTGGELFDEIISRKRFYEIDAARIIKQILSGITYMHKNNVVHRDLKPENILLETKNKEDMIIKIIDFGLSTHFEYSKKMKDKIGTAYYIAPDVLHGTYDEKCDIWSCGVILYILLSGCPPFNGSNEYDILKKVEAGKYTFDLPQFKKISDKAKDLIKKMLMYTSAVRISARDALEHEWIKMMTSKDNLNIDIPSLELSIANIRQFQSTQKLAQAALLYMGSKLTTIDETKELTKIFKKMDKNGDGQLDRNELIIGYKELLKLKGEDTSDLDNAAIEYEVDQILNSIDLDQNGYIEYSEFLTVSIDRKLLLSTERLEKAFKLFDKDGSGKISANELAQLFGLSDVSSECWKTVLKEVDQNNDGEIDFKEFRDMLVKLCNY
# Chain of L-lactate dehydrogenase (Plasmodium falciparum (isolate CDC / Honduras)) (Q27743 whole entry, looked up): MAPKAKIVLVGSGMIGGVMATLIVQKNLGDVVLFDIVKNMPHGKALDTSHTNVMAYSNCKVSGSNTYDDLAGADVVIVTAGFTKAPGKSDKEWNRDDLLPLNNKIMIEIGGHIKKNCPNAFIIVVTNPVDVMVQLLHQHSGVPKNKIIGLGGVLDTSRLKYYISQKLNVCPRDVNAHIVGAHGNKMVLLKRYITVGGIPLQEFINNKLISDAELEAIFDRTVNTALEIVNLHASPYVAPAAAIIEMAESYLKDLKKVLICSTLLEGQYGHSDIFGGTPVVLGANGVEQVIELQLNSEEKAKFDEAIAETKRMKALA
# Chain of Protein kinase 7 (PK7), Plasmodium falciparum 3D7 (PF3D7_0213400) (Q7YTF7 1-343): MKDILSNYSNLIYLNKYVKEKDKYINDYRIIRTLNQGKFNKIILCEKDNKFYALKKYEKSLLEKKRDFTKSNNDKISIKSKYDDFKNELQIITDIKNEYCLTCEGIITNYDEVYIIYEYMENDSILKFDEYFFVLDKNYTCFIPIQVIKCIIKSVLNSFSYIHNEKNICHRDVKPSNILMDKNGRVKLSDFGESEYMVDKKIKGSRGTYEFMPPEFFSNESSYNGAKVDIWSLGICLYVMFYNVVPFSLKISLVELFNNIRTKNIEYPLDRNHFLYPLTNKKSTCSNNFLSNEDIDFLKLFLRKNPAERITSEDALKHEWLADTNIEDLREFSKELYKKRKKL
# Chain of Plasmodium falciparum protein kinase 6 (PK6, PF3D7_1337100) (Q8IDW1 1-305): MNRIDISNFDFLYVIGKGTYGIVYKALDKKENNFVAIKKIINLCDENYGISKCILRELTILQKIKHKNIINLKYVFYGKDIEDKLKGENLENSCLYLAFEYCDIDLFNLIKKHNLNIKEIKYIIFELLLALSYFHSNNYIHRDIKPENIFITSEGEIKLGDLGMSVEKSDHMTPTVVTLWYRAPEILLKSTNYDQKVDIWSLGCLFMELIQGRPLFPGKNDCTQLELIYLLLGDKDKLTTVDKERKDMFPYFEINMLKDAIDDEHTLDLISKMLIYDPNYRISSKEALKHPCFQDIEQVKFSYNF
# Chain of Calcium-dependent protein kinase 1 (Plasmodium falciparum (isolate 3D7)) (P62344 whole entry, looked up): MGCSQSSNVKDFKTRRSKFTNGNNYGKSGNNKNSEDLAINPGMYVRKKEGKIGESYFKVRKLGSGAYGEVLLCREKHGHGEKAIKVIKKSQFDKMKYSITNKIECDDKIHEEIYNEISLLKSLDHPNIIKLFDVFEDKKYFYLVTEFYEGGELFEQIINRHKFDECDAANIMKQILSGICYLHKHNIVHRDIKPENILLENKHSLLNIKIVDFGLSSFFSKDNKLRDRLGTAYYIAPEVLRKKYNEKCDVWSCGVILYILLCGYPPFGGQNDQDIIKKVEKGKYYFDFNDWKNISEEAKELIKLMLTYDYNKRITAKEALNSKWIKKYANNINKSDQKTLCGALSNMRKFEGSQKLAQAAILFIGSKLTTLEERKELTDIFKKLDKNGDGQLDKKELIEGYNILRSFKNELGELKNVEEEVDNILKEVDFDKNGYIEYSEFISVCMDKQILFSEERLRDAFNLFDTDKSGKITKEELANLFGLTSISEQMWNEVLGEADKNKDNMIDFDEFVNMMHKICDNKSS
Compound,growth inhibition [1],inhibition [2],inhibition [3] [%],growth inhibition [4],outcome [5],outcome [6],outcome [7],outcome [8]
CCCc1ccc(NC(=O)c2cccc(CN3CCCN(Cc4cccc(C#N)c4)CC3)c2)cc1,0%,20%,-4,85% (active),inactive,inactive,inactive,inactive
Brc1ccc(Nc2nc3ccccc3nc2Nc2ccc(Br)cc2)cc1,100% (active),18%,-2,101% (active),inactive,inactive,inactive,inactive
NC(=NCc1ccccc1)Nc1nc(-c2ccc(OCCCn3ccnc3)cc2)cs1,55% (active),10%,2,100% (active),inactive,inactive,inactive,inactive
O=C(Nc1cccc(CN2CCN(C(=O)c3cccc(Cl)c3)CC2)c1)c1cccs1,94% (active),17%,-6,94% (active),inactive,inactive,inactive,inactive
O=C(Cc1ccc(NC(=O)c2ccc(O)c(-c3ccc(Cl)c(Cl)c3)c2)cc1)NCCN1CCCCC1,63% (active),12%,-4,95% (active),inactive,inactive,inactive,inactive
CNC(=O)CC(=O)NCCc1ccc(Cl)cc1,1%,-7%,6,99% (active),inactive,inactive,inactive,inactive
NC(N)=NN=Cc1c2ccccc2c(Cl)c2cc(Cl)ccc12,28%,26%,-3,97% (active),inactive,inactive,inactive,inactive
CC(C)(C)c1ccc(C(=O)Nc2ccc3nc4c(c(N)c3c2)CCCC4)cc1,99% (active),21%,-4,100% (active),inactive,inactive,inactive,inactive
O=C(Nc1ccc(C(F)(F)F)cc1)c1ccc(S(=O)(=O)NCC2CCCN(CC3CCCCC3)C2)cc1 (centres undefined),-6%,44%,-7,93% (active),inactive,inactive,inactive,inactive
CCOc1cc(C(=O)NCCCN2CCCCC2C)ccc1-c1nc2ccc(Cl)cc2[nH]1 (centres undefined),0%,2%,-2,89% (active),inactive,inactive,inactive,inactive
CCN(CC)CCN(Cc1ccc(-c2ccc(C(F)(F)F)cc2)cc1)C(=O)Cn1c(CCc2cccc(F)c2F)cc(=O)c2c1CCCC2,95% (active),93% (active),1,100% (active),inactive,inactive,inactive,inactive
CN1CCN(c2cc(-c3cccc(C(F)(F)F)c3)nc(-c3ccncc3)n2)CC1,98% (active),38%,1,102% (active),inactive,inactive,inactive,inactive
Cc1cc(N[C@@H](Cc2ccccc2)C(=O)NC2CCCC2)nc(NCCCOC(C)C)n1,43%,-4%,-3,92% (active),inactive,inactive,inactive,inactive
Cc1cc(NC(=O)[C@H](CC2CCCCC2)Nc2ccc(C#N)c3ccccc23)ccc1F,99% (active),21%,-6,102% (active),inactive,inactive,inactive,inactive
c1ccc(CN2CCC(Nc3ccc(-c4cn[nH]c4-c4ccccn4)nc3)CC2)cc1,23%,1%,-5,97% (active),inactive,inactive,inactive,inactive
CCCCCN1CCCC1CNS(=O)(=O)c1cccc(C(=O)Nc2cccc(C#N)c2)c1 (centres undefined),7%,19%,-1,90% (active),inactive,inactive,inactive,inactive
O=C(CN1CCN(C(=O)c2ccco2)CC1)Nc1ccccc1Br,96% (active),15%,-4,97% (active),inactive,inactive,inactive,inactive
Nc1nccc2ccc(-c3ccc(NC(=O)Nc4cc(C(F)(F)F)ccc4F)cc3)cc12,100% (active),99% (active),-3,101% (active),inactive,inactive,inactive,inactive
COc1ccccc1C1CCN(C2CCC(NC(=O)/C=C/c3ccc(C(F)(F)F)cc3F)CC2)CC1 (centres undefined),2%,63% (active),2,95% (active),inactive,inactive,inactive,inactive
O=C(CN1CCN(C(C(=O)Nc2cc(C(F)(F)F)ccc2Cl)c2ccccc2)CC1)NC1CC1 (centres undefined),93% (active),-6%,-3,95% (active),inactive,inactive,inactive,inactive
O=C(CCc1cccc(O)c1)NCC(NCCCNc1cc(=O)c2ccccc2[nH]1)c1cc(Br)cc(Br)c1 (centres undefined),37%,-6%,-4,86% (active),inactive,inactive,inactive,inactive
COc1ccc(-c2ccc(NC(=O)c3ccc(C#N)cc3)cc2)cc1CN1CCCN(C)CC1,75% (active),27%,-3,99% (active),inactive,inactive,inactive,inactive
COc1ccc2nccc(N3CCC(CCNCc4ccc5c(n4)NC(=O)CS5)CC3)c2n1,75% (active),32%,-1,102% (active),inactive,inactive,inactive,inactive
COc1ccc2nccc([C@@H](O)CN3CCC(NC(=O)c4ccc(Cl)c(OC)c4)CC3)c2c1,28%,26%,5,87% (active),inactive,inactive,inactive,inactive

Compound,growth inhibition [1],inhibition [2],inhibition [3] [%],growth inhibition [4],outcome [5],outcome [6],outcome [7],outcome [8]
COc1cc(Cc2cnc(N)nc2N)c2c(c1OC)OC(C)(C)C=C2,2%,7%,-3,93% (active),inactive,inactive,inactive,inactive
Cc1nc2ccc3ccc(CNc4ccc5c(c4)CN([C@@H](CCC(=O)O)C(=O)O)C5=O)cc3c2c(=O)[nH]1,95% (active),41%,2,94% (active),inactive,inactive,inactive,inactive
O=C(Nc1ccccc1)N(Cc1cccc(-c2ccc(CNC3CCCC3)cc2)c1)C1CCN(Cc2ccccc2)CC1,96% (active),100% (active),8,101% (active),inactive,inactive,inactive,inactive
CCCCCCCCOc1c(OCC)cc(Cc2cnc(N)nc2N)cc1OCC,-1%,25%,3,80% (active),inactive,inactive,inactive,inactive
O=c1cc(NCCCNCc2cccc(OC(F)(F)C(F)F)c2)[nH]c2ccccc12,7%,6%,-5,81% (active),inactive,inactive,inactive,inactive
O=C(NCCCN1CCC(NC(=O)c2ccc(-c3cccnc3)cc2)CC1)c1ccc(Cl)c(Cl)c1,23%,17%,-5,94% (active),inactive,inactive,inactive,inactive
O=C(NCc1ccc(Cl)c(Cl)c1)[C@H]1CNCCN1C(=O)c1ccccc1,4%,-5%,1,97% (active),inactive,inactive,inactive,inactive
COC(=O)c1cccc(N2CCN(CCCNC(=O)/C(=C/C=C/c3cc4cc(Cl)c(Cl)cc4[nH]3)OC)CC2)c1,59% (active),38%,-1,100% (active),inactive,inactive,inactive,inactive
COc1ccc(CCNCCCCCCNCCc2ccccc2Cl)cc1OC,3%,13%,-1,96% (active),inactive,inactive,inactive,inactive
COc1nc2c(CCN3CC[C@@H](NCc4cc(C#N)c5c(c4)CCO5)[C@@H](O)C3)ccnc2cc1F,35%,21%,-1,92% (active),inactive,inactive,inactive,inactive
CCCCCC(NCCCC)c1ccc(OCCOc2ccc(C(CCCCC)NCCCC)cc2)cc1 (centres undefined),96% (active),99% (active),-2,88% (active),inactive,inactive,inactive,inactive
Cc1cc(C2CCN(CCCCNC(=O)c3ccc(NC(=O)c4ccc(Cl)cc4)cc3)CC2)c(C)cc1OC(C)C,92% (active),22%,7,100% (active),inactive,inactive,inactive,inactive
O=C(Oc1ccc(Cl)cc1C(=O)Nc1ccc([N+](=O)[O-])cc1Cl)c1ccccc1,19%,88% (active),3,97% (active),inactive,inactive,inactive,inactive
NCCCNc1ccnc2cc(Cl)ccc12,25%,14%,0,101% (active),inactive,inactive,inactive,inactive
Cc1cnc(C(=O)Nc2cccc(-c3ccc(-c4nc5ccc(F)cc5[nH]4)cc3)c2)cn1,13%,19%,-2,102% (active),inactive,inactive,inactive,inactive
Cn1cncc1C(=O)Nc1cccc(-c2ccc(-c3nc4ccc(F)cc4[nH]3)cc2)c1,31%,-1%,-2,101% (active),inactive,inactive,inactive,inactive
Cc1cc(NC(=O)c2ccco2)ccc1OC1CCN(Cc2ccc(C#N)cc2)CC1,89% (active),2%,-1,92% (active),inactive,inactive,inactive,inactive
COc1ccccc1-c1cccc(CNC2CCN(CC3Cn4c(=O)ccc5ccc(F)c3c54)CC2)c1 (centres undefined),-1%,30%,3,91% (active),inactive,inactive,inactive,inactive
COc1cccc(C(=O)NC(NC(=S)Nc2ccc(OC)cc2[N+](=O)[O-])C(Cl)(Cl)Cl)c1 (centres undefined),49%,9%,-2,99% (active),inactive,inactive,inactive,inactive
CC(C)(CNCc1ccc(C(F)(F)F)cc1)c1nc(-c2ccc(Cl)c(O)c2)c(-c2ccncc2)[nH]1,98% (active),42%,-1,101% (active),inactive,inactive,inactive,inactive
CC(C)(C)c1ccc(CNC(=O)c2cc(CNC3CCC(N)CC3)ccc2O)cc1 (centres undefined),1%,1%,0,94% (active),inactive,inactive,inactive,inactive
Cc1ccc(C(=O)NC2CCN(CCNC(=O)Nc3cc(C)nc4ccccc34)CC2)cc1,76% (active),-12%,-8,98% (active),inactive,inactive,inactive,inactive
NC(=O)c1cnc2cc(-c3ccoc3)ccc2c1Nc1ccc(NC(=O)Nc2ccccc2Cl)cc1,76% (active),39%,-5,100% (active),inactive,inactive,inactive,inactive
CN(C)Cc1c(O)ccc2[nH]c(-c3ccc(F)cc3F)nc12,17%,4%,-2,99% (active),inactive,inactive,inactive,inactive
